CYP2C19 inhib = blocks human cytochrome P450 2C19 | AID 778 | actives 21% (n = 96,000) | CYP2C19 Supersomes, luciferin-H EGE luminescence, 30 min | inhibition, % at 5 µM | P33261;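 active means CYP2C19 inhibition above a set limit at 5 µM in the primary screen, cut at about 50% in these data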;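 further: plate controls were negative control wells for no effect and 2.5 mM tranylcypromine positive control for full effect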
Target sequence (P33261 whole entry, looked up): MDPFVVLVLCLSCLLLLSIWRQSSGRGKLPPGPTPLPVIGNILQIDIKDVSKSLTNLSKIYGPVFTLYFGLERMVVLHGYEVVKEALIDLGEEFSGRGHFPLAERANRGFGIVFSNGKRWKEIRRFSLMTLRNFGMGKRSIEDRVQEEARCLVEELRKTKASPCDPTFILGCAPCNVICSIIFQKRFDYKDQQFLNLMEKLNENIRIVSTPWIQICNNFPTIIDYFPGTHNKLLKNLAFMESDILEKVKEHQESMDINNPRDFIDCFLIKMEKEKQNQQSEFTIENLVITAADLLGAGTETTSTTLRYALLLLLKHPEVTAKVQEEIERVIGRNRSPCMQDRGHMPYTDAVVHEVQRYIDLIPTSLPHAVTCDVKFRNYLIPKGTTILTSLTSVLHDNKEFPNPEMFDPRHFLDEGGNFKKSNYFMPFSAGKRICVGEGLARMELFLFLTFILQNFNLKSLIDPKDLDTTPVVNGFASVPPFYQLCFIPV
MRP1 act = activators of MRP-1. H69AR cells + doxorubicin, viability rescue, CellTiter-Glo. AID 799. viability increase, % at 10 µM. actives 0.61% (n = 140,000);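 active means viability gain under doxorubicin at or above a set limit, the compound median plus 3 SD, cut at about 4.7% in these data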;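 further: MRP-1 overexpressing cells given doxorubicin 25 µM after compound pretreatment; 18-22 h compound pretreatment then 72 h with doxorubicin before readout; 0% = doxorubicin-only wells and 100% = vehicle-treated cells without doxorubicin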
CYP2C19 activ = cytochrome P450 2C19 (human) activation; 96,000 tested, under 10 active; activation factor at 5 µM; P33261; recombinant CYP2C19, luciferin-H EGE luminescence; hits give high values; 0 = fully inhibited enzyme, 1 = untreated enzyme; AID 1025;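 active means activation factor of at least 2 at 5 µM in the primary screen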;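 further: 0 = wells with 2.5 mM tranylcypromine and 1 = vehicle-only wells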
MRP reversal = reverses drug resistance mediated by MRP | H69AR cells + 2 uM doxorubicin, CellTiter-Glo, 72 h | differential viability (reversal), % at 10 µM | actives 0.04% (n = 85,000);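 active means viability drop by adding the cancer drug above about 55%, with treated viability meeting a 40% cutoff, limit read from the data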;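 further: viability without doxorubicin minus viability with 2 µM doxorubicin for each compound; larger differential means the compound sensitizes cells more to doxorubicin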
CYP2C9 inh = human CYP2C9 inhibition | inhibition, % at 5 µM | CYP2C9 Supersomes, luciferin-H conversion, luminescence | actives 20% (n = 96,000) | P11712;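 active means blocking of liver enzyme CYP2C9 beyond about 50% at 5 µM, limit read from the data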
CYP2C9 act = activators of human CYP2C9; recombinant CYP2C9, luciferin-H conversion, luminescence; hits give high values; factor 1 = untreated enzyme, 0 = blocked; activation factor at 5 µM; actives 1.4% (n = 96,000);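 active means activation factor of 2 or more for CYP2C9 at a 5 µM dose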;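 further: 0 = sulfaphenazole-blocked wells and 1 = vehicle-only wells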
The depositor's hits bear a star; . = not tested or not shown. The list is not random: actives were taken first. Their share in the collection is about 21%.

SMILES	CYP2C19 inhib	MRP1 act	CYP2C19 activ	MRP reversal	CYP2C9 inh	CYP2C9 act
COc1cccc(C(=O)Nc2nc(-c3ccc(S(=O)(=O)N4CCOCC4)cc3)cs2)c1	30	-1	0.7	-9	83*	0.2
O=C(C1CCN(S(=O)(=O)c2cccc3cccnc23)CC1)N1CCN(c2ccccc2)CC1	41	0	0.6	10	-92	1.9
Cn1cccc1Cc1nnc(SCC(=O)NCc2ccco2)n1-c1ccc(F)cc1	75*	-3	0.2	.	8	0.9
O=C(c1n[nH]c2ccccc12)N1CCN(S(=O)(=O)c2ccc3ccccc3c2)CC1	22	0	0.8	-26	56*	0.4
Cc1ccc(C)c(C(=O)c2c(C)nc3sccn23)c1	95*	-1	0.1	8	50	0.5
O=C(NC1CCCCCCC1)c1ccc2c(c1)N(Cc1ccc(F)cc1)C(=O)CS2=O (stereo not drawn)	-12	-5	1.1	6	5	0.9
COc1ccc(Cc2nnc(NC(=O)c3cccc([N+](=O)[O-])c3)s2)cc1	.	-1	.	.	.	.
CCOC(=O)CNc1c(-c2ccc(F)cc2)nc2cnccn12	60*	-1	0.4	4	38	0.6
O=C(COC(=O)c1ccc(Cl)cc1O)Nc1cccnc1Cl	.	-1	.	.	.	.
Cc1ccc(-c2n[nH]c(=O)c3ccccc23)cc1N	68*	-1	0.3	-6	23	0.8
O=C1CSC(=S)N1/N=C/C=C/c1ccccc1	.	1	.	.	.	.
CCSc1nnc(NC(=O)C(C)Sc2nc3ccccc3[nH]2)s1 (stereo not drawn)	.	1	.	.	.	.
Cc1sc(NC(=O)c2ccco2)c(C(=O)c2ccc(Cl)cc2)c1C	.	1	.	.	.	.
CCOc1ccc2c(c1)C(C)=CC(C)(C)N2C(=O)Nc1ccccc1	61*	-4	0.4	9	40	0.6
Cn1c(C(C#N)C(=O)c2ccco2)nc2ccccc21 (stereo not drawn)	5	-3	0.9	-12	51*	0.5
Nc1nncn1C(=O)CCc1ccccc1	4	-1	1	-14	-15	1.2
COc1ccc(S(=O)(=O)Nc2nc3n(n2)C(c2ccc(Cl)cc2)CC(=O)N3)cc1 (stereo not drawn)	-19	-2	1.2	22	20	0.8
O=C1NC2(CCCCC2)C(=O)N1c1ccccc1	22	-1	0.8	-7	10	0.9
Cc1ccc(S(=O)(=O)N2Cc3ccccc3CC2C(=O)Nn2cnnc2)cc1 (stereo not drawn)	55*	-2	0.5	-2	35	0.6
COc1ccc(C(C(=O)NC2CCCCC2)N(Cc2cccs2)C(=O)Cc2c[nH]c3ccccc23)cc1 (stereo not drawn)	49	-4	0.5	.	68*	0.3
COc1ccc(C2C(C#N)=C(SC)NC3=C2C(=O)CC(C)(C)C3)cc1 (stereo not drawn)	50	-4	0.5	6	73*	0.3
O=C(NCc1ccco1)c1cc2sccc2n1Cc1ccccc1	.	-3	.	-3	.	.
COc1ccc(NC(=O)C(Sc2ccccc2)c2ccccc2)c(OC)c1 (stereo not drawn)	.	-2	.	.	.	.
COc1ccc(OCCOC(=O)c2ccc(-n3cnnn3)cc2)cc1	32	0	0.7	3	73*	0.3
O=C(CN1CCN(CCC(=O)Nc2ccccc2F)CC1)Nc1ccc(Cl)cc1	23	0	0.8	27	46	0.5
SMILES	CYP2C19 inhib	MRP1 act	CYP2C19 activ	MRP reversal	CYP2C9 inh	CYP2C9 act
CC(C)CC(=O)N=C1SC2CS(=O)(=O)CC2N1Cc1ccccc1 (stereo not drawn)	.	-2	.	.	.	.
COC(=O)CSc1nnc(-c2ccncc2)n1N	25	0	0.7	19	7	0.9
Cc1cc(O)c(C(C)C)cc1NC(=O)c1cccc(Cl)c1	60*	3	0.4	.	56*	0.4
Cc1cc(Cl)ccc1OCCCC(=O)N1CCN(C)CC1	51*	-2	0.5	-2	-114	2.1*
O=C(Nc1ccncc1)Nc1ccccn1	91*	1	0.1	6	68*	0.3
O=S(=O)(Nc1cccc(-c2cn3ccsc3n2)c1)c1ccc(F)cc1	69*	-1	0.3	13	79*	0.2
COc1ccc(C2CC(c3ccc(Cl)cc3)n3nc(N)nc3N2)cc1 (stereo not drawn)	38	30*	0.6	24	-4	1
C=C(C)Cn1c(SCCCO)nc2c1c(=O)[nH]c(=O)n2C	-20	0	1.2	5	-33	1.3
C=C(C)CSc1nc(N)cc(=O)[nH]1	4	-2	1	-4	-1	1
O=C(Nc1cccnc1)C1CCCN(S(=O)(=O)c2ccccc2)C1 (stereo not drawn)	64*	0	0.4	10	42	0.6
CCOC(=O)N1CCC(NC(=O)CCc2c(C)nc3c(c(C)nn3C(C)(C)C)c2C)CC1	64*	-1	0.4	5	82*	0.2
